Laboratory results reported in PubChem BioAssay (EPA / NIEHS).
Active and inactive are the calls of the source. Rule for the calls: active = hit-call score of the fitted dose curve at least 0.9, where 1 is the maximum; inactive = score below 0.9.

What was measured:
Conditions in all cases: mRNA level, 48 h; actives raise or lower the signal
[1] = read-out: Forkhead box O3 (FOXO3), FOXO3 (gene 2309); assay: LTEA_HepaRG_FOXO3: Life Technologies and Expression Analysis (LTEA) Assay for Forkhead box O3 (FOXO3) using HepaRG (AID 2283459)
Summary of the method: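 FOXO3 transcript measured by qRT-PCR (normalized to ACTB, GAPDH, POLR2A) after 48 h exposure of HepaRG cells in serum-free induction medium. Duplicates, eight half-log concentrations up to 100 uM, 0.5% DMSO; gain or loss fitted against DMSO.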

[2] = read-out: ABC Transporter (ABCB1), ABCB1 (gene 5243); assay: LTEA_HepaRG_ABCB1: Life Technologies and Expression Analysis (LTEA) Assay for ABC Transporter (ABCB1) using HepaRG (AID 2283460)
Summary of the method: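 ABCB1 transcript level measured by TaqMan qRT-PCR against three housekeeping genes after 48 h chemical exposure of differentiated HepaRG cells. Top concentration 100 uM, half-log steps, eight points, 0.5% DMSO vehicle; bidirectional fit relative to DMSO.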

[3] = read-out: growth arrest and DNA damage 45 (GADD45B), GADD45B (gene 4616); assay: LTEA_HepaRG_GADD45B: Life Technologies and Expression Analysis (LTEA) Assay for growth arrest and DNA damage 45 (GADD45B) using HepaRG (AID 2283461)
Summary of the method: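 qRT-PCR read-out (Fluidigm TaqMan, housekeeping-normalized) of mRNA change in human HepaRG cells after 48 h chemical exposure; 8-point curve, top 100 uM, half-log steps, 0.5% DMSO vehicle; gain or loss fitted relative to DMSO baseline.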

[4] = read-out: ABC Transporter (ABCC3), ABCC3 (gene 8714); assay: LTEA_HepaRG_ABCC3: Life Technologies and Expression Analysis (LTEA) Assay for ABC Transporter (ABCC3) using HepaRG (AID 2283462)
Summary of the method: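 qRT-PCR read-out of ABCC3 transcript, normalized to three housekeeping genes (ACTB, GAPDH, POLR2A), after 48 h chemical exposure of human HepaRG cells. Eight half-log concentrations, highest 100 uM, in 0.5% DMSO; gain or loss fitted relative to DMSO baseline.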

[5] = read-out: ABC Transporter (ABCB11), ABCB11 (gene 8647); assay: LTEA_HepaRG_ABCB11: Life Technologies and Expression Analysis (LTEA) Assay for ABC Transporter (ABCB11) using HepaRG (AID 2283463)
Summary of the method: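 ABCB11 transcript levels quantified by TaqMan qRT-PCR against three housekeeping genes after 48 h chemical exposure of HepaRG cultures. Concentrations up to 100 uM in half-log steps, 0.5% DMSO vehicle; both induction and suppression scored.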

[6] = read-out: ABC Transporter (ABCC2), ABCC2 (gene 1244); assay: LTEA_HepaRG_ABCC2: Life Technologies and Expression Analysis (LTEA) Assay for ABC Transporter (ABCC2) using HepaRG (AID 2283464)
Summary of the method: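 qRT-PCR (TaqMan, Fluidigm array) read-out of ABCC2 mRNA, normalized to three housekeeping genes. Differentiated HepaRG cells were treated 48 h in serum-free induction medium with 8-point half-log series from 100 uM in 0.5% DMSO; curves fitted bidirectionally relative to DMSO.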

[7] = read-out: Broad substrate specificity ATP-binding cassette transporter ABCG2 (Homo sapiens) (UniProt Q9UNQ0); assay: LTEA_HepaRG_ABCG2: Life Technologies and Expression Analysis (LTEA) Assay for ABC Transporter (ABCG2) using HepaRG (AID 2283465)
Summary of the method: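 ABCG2 transcript was quantified by TaqMan qRT-PCR against three housekeeping genes in HepaRG cells. Cells were treated in duplicate for 48 h across an 8-point half-log series up to 100 uM, with 0.5% DMSO vehicle. Gain or loss versus DMSO was fit.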

[8] = read-out: ATP-citrate lyase (ACLY), ACLY (gene 47); assay: LTEA_HepaRG_ACLY: Life Technologies and Expression Analysis (LTEA) Assay for ATP-citrate lyase (ACLY) using HepaRG (AID 2283466)
Summary of the method: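 ACLY mRNA quantified by qRT-PCR on Fluidigm arrays against three housekeeping genes, after 48 h chemical treatment of HepaRG cells (top concentration 100 uM, half-log steps, 0.5% DMSO vehicle). Up- or down-regulation fitted relative to DMSO.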

[9] = read-out: Peroxisomal acyl-coenzyme A oxidase 1 (ACOX1) gene, ACOX1 (gene 51); assay: LTEA_HepaRG_ACOX1: Life Technologies and Expression Analysis (LTEA) Assay for Peroxisomal acyl-coenzyme A oxidase 1 (ACOX1) gene using HepaRG (AID 2283467)
Summary of the method: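 ACOX1 transcript levels were quantified by TaqMan qRT-PCR against three housekeeping genes after 48 h chemical exposure of differentiated human HepaRG cells. Exposure used eight half-log steps topping at 100 uM, 0.5% DMSO vehicle, in duplicate. Bidirectional curve fits were made relative to DMSO.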

[10] = read-out: Alkaline Phosphatase, Placental (ALPP) gene, ALPP (gene 250); assay: LTEA_HepaRG_ALPP: Life Technologies and Expression Analysis (LTEA) Assay for Alkaline Phosphatase, Placental (ALPP) gene using HepaRG (AID 2283468)
Summary of the method: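 qRT-PCR readout of ALPP mRNA (Fluidigm TaqMan), normalized to ACTB/GAPDH/POLR2A, after 48 h chemical exposure of HepaRG cells; 8-point half-log series, top 100 uM, 0.5% DMSO vehicle. Bidirectional curve fit versus DMSO baseline.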

[11] = read-out: Bcl-2 (BAD) gene, BAD (gene 572); assay: LTEA_HepaRG_BAD: Life Technologies and Expression Analysis (LTEA) Assay for Bcl-2 (BAD) gene using HepaRG (AID 2283469)
Summary of the method: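 Read-out: qRT-PCR of BAD mRNA, normalized to three housekeeping genes. Human HepaRG cultures got 48 h chemical exposure in 0.5% DMSO, duplicate eight-point half-log series topping at 100 uM. Gain or loss of signal fitted versus DMSO vehicle.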

[12] = read-out: Bcl-2 (BAX) gene, BAX (gene 581); assay: LTEA_HepaRG_BAX: Life Technologies and Expression Analysis (LTEA) Assay for Bcl-2 (BAX) gene using HepaRG (AID 2283470)
Summary of the method: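 qRT-PCR read-out of BAX mRNA, normalized to three housekeeping genes, after 48 h chemical exposure of human HepaRG cells in serum-free induction medium; eight-point half-log series, top 100 uM, 0.5% DMSO vehicle; bidirectional fit versus DMSO.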

[13] = read-out: adenosine kinase (ADK) gene, ADK (gene 132); assay: LTEA_HepaRG_ADK: Life Technologies and Expression Analysis (LTEA) Assay for adenosine kinase (ADK) gene using HepaRG (AID 2283471)
Summary of the method: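 Following 48 h exposure of HepaRG cells in 0.5% DMSO (top concentration 100 uM, duplicate wells), ADK mRNA induction or suppression was measured by qRT-PCR, normalised to ACTB/GAPDH/POLR2A, and fitted bidirectionally relative to vehicle.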

BCL2L11 (gene 10018) = assay: LTEA_HepaRG_BCL2L11: Life Technologies and Expression Analysis (LTEA) Assay for Bcl-2 (BCL2L11) gene using HepaRG (AID 2283473)
Summary of the method: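 HepaRG, 48 h exposure, 8-pt half-log series from 100 uM in 0.5% DMSO, duplicates; qRT-PCR (Fluidigm TaqMan) for BCL2L11, housekeeping-normalized; bidirectional curve fit relative to DMSO baseline.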

[14] = read-out: Apolipoprotein A-V (APOA5) gene, APOA5 (gene 116519); assay: LTEA_HepaRG_APOA5: Life Technologies and Expression Analysis (LTEA) Assay for Apolipoprotein A-V (APOA5) gene using HepaRG (AID 2283474)
Summary of the method: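 HepaRG, 48 h chemical exposure in serum-free induction medium, 8-pt half-log series (top 100 uM), 0.5% DMSO vehicle, duplicates. Readout: APOA5 mRNA by qRT-PCR, housekeeping-normalized; bidirectional fit vs DMSO baseline.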

[15] = read-out: Apoptosis regulator Bcl-2 (Homo sapiens) (UniProt P10415); assay: LTEA_HepaRG_BCL2: Life Technologies and Expression Analysis (LTEA) Assay for Bcl-2 gene using HepaRG (AID 2283475)
Summary of the method: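 qRT-PCR read-out (Fluidigm TaqMan) of BCL2 transcript, normalised to three housekeeping genes, after 48 h chemical exposure of HepaRG cells; 8-point half-log series, top 100 uM, 0.5% DMSO vehicle. Gain or loss of signal fitted relative to DMSO baseline.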

[16] = read-out: Bcl-2 (BID) gene, BID (gene 637); assay: LTEA_HepaRG_BID: Life Technologies and Expression Analysis (LTEA) Assay for Bcl-2 (BID) gene using HepaRG (AID 2283476)
Summary of the method: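 HepaRG, 48 h exposure, 8-pt half-log series, top 100 uM, 0.5% DMSO vehicle, duplicates. Readout: BID mRNA by TaqMan qRT-PCR; housekeeping-normalized; bidirectional curve fit vs DMSO baseline.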

Caspase-3 (Homo sapiens) = Caspase-3 (Homo sapiens) (UniProt P42574); assay: LTEA_HepaRG_CASP3: Life Technologies and Expression Analysis (LTEA) Assay for cysteine-aspartic acid protease (CASP3) using HepaRG (AID 2283477)
Chain of Caspase-3 (Homo sapiens) (P42574 whole entry, looked up): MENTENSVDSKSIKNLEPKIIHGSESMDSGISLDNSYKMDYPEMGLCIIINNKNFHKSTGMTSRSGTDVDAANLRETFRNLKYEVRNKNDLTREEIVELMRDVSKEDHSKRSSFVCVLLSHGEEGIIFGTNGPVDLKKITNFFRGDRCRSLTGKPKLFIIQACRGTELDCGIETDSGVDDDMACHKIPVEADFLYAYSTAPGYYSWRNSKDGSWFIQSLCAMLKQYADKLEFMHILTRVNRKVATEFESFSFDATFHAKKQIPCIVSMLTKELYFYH
Summary of the method: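 HepaRG, 48 h exposure, 8 conc. (top 100 uM, half-log steps, duplicate), 0.5% DMSO vehicle; qRT-PCR of CASP3 transcript, housekeeping-normalised (ACTB/GAPDH/POLR2A); bidirectional curve fit vs DMSO baseline.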

[17] = read-out: Alpha-fetoprotein (AFP) gene, AFP (gene 174); assay: LTEA_HepaRG_AFP: Life Technologies and Expression Analysis (LTEA) Assay for Alpha-fetoprotein (AFP) gene using HepaRG (AID 2283472)
Summary of the method: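 qRT-PCR (Fluidigm TaqMan) readout of AFP transcript, normalized to three housekeeping genes, fitted bidirectionally against 0.5% DMSO baseline. HepaRG cells received chemicals for 48 h in serum-free induction medium, top concentration 100 uM, half-log steps.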

[18] = read-out: Cytochrome P450 (CYP24A1), CYP24A1 (gene 1591); assay: LTEA_HepaRG_CYP24A1: Life Technologies and Expression Analysis (LTEA) Assay for Cytochrome P450 (CYP24A1) using HepaRG (AID 2283478)
Summary of the method: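 qRT-PCR read-out: CYP24A1 transcript levels normalized to three housekeeping genes, bidirectional curve fits against 0.5% DMSO baseline. Human HepaRG cells treated 48 h with chemicals at eight concentrations from 100 uM in half-log steps.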

Measured: AC50

Chain of Apoptosis regulator Bcl-2 (Homo sapiens) (P10415 whole entry, looked up): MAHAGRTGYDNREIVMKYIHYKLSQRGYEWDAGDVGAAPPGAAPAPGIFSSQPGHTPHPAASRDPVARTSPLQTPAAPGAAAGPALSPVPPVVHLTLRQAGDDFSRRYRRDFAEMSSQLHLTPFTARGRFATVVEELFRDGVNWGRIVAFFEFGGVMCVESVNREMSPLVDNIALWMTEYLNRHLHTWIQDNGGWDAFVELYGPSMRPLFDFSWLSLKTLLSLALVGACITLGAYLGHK
Chain of Broad substrate specificity ATP-binding cassette transporter ABCG2 (Homo sapiens) (Q9UNQ0 whole entry, looked up): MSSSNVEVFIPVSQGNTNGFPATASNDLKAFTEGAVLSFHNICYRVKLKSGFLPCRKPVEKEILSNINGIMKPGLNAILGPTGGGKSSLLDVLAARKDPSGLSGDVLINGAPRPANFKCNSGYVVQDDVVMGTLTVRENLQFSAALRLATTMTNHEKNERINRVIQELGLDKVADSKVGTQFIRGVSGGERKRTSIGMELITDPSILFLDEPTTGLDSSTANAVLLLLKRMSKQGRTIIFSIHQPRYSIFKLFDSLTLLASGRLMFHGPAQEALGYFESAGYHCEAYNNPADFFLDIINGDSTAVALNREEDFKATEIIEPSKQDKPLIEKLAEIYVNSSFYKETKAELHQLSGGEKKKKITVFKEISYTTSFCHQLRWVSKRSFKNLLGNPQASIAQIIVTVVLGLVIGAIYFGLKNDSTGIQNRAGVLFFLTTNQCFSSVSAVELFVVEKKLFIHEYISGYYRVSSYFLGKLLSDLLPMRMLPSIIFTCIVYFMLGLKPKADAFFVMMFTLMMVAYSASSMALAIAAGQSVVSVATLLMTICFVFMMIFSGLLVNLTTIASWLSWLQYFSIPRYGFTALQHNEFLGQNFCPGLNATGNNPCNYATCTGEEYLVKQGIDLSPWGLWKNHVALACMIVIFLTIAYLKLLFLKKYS

Cc1ccc(O)cc1
not listed: [17] | [18]
inactive: all other assays above

COC(=O)c1ccccc1O
not listed: BCL2L11 (gene 10018) | Caspase-3 (Homo sapiens)
inactive: all other assays above

C=CC(=C)CCC=C(C)C
not listed: [7]
inactive: all other assays above

COc1ccc2sc(C(=O)Nc3nnn[nH]3)c(OC(C)C)c2c1
active: [1] 23.6 µM | [3] 43.9 µM | [4] 24.4 µM | [5] 12.1 µM | [6] 81 µM | [8] 11.9 µM | [12] 50 µM | [17] 59.5 µM | BCL2L11 (gene 10018) 31.1 µM | [15] 25.2 µM
inactive: [2] | [7] | [9] | [10] | [11] | [13] | [14] | [16] | [18]
